Measured values as given in ChEMBL document CHEMBL1201862, “PubChem BioAssay data set” (2004).
Hit rate of the full screen: of about 58,000 sequences, about 4,100 (7.1%) were called active. No stated cut-off is given here; in the data, active = GI50 up to about 1.1 µM and inactive = higher. The list is a sample of the results. Potency and affinity values are given separately.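 A five-concentration, 48-hour dose response in 96-well plates underlies each endpoint, interpolated linearly between surrounding concentrations. GI50 is the concentration that inhibits growth by half.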

Tested on: U-251
Test: NCI tumour cell line growth inhibition, 48 h

| Substance | GI50 |
| --- | --- |
| [Bis(aminomethyl)diethylsilane]tetrachloroplatinum(IV), CHEMBL2146203 | 2 µM |
| [Bis(aminomethyl)pentamethylenesilane]tetrachloropaltinum(IV), CHEMBL2146204 | 2.94 µM |
| [Bis(aminomethyl)tetramethylenesilane]tetrachloropaltinum(IV), CHEMBL2146189 | 3.59 µM |
| [Bis(aminomethyl)ethylmethylsilane]tetrachloroplatinum(IV), CHEMBL2146192 | 6.07 µM |
| CISPLATIN, CHEMBL11359 | 1.92 µM |
| cis-Bis[[(trimethylsilyl)methyl]amino]tetrachloroplatinum(IV), CHEMBL2146191 | 14.9 µM |
| [Bis(aminomethyl)dimethylsilane]dichloroplatinum (II), CHEMBL2146201 | 33.5 µM |
| [Bis(aminomethyl)tetramethylenesilane]dichloropaltinum(II), CHEMBL2146205 | 30.3 µM |
| [Bis(aminomethyl)dimethylsilane]tetrachloroplatinum(IV), CHEMBL2146190 | 9.42 µM |
| mu-(1,7-nanodiamine-N,N')bis-(cis-aminedichloroplatimum (II)), CHEMBL2146215 | 10.3 µM |
| [Bis(aminomethyl)pentamethylenesilane]dichloropaltinum(II), CHEMBL2146202 | 2.93 µM |
